# CYP2C9 activ: activators of human CYP2C9; P11712; recombinant CYP2C9, luciferin-H conversion, luminescence; stronger effect = higher value; factor 1 = untreated enzyme, 0 = blocked; activation factor at 5 µM; 96,000 compounds, 1.4% hits; AID 1024;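 active = activation factor of 2 or more for CYP2C9 at a 5 µM dose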;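 also: 0 = sulfaphenazole-blocked wells and 1 = vehicle-only wells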
# CYP2C19 activ: increases human CYP2C19 enzyme activity. recombinant CYP2C19, luciferin-H EGE luminescence; stronger effect = higher value; 0 = fully inhibited enzyme, 1 = untreated enzyme. P33261. AID 1025. 96,000 tested, under 10 active. activation factor at 5 µM;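 active = activation factor of at least 2 at 5 µM in the primary screen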;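 also: 0 = wells with 2.5 mM tranylcypromine and 1 = vehicle-only wells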
# Target sequence (P33261 whole entry, looked up): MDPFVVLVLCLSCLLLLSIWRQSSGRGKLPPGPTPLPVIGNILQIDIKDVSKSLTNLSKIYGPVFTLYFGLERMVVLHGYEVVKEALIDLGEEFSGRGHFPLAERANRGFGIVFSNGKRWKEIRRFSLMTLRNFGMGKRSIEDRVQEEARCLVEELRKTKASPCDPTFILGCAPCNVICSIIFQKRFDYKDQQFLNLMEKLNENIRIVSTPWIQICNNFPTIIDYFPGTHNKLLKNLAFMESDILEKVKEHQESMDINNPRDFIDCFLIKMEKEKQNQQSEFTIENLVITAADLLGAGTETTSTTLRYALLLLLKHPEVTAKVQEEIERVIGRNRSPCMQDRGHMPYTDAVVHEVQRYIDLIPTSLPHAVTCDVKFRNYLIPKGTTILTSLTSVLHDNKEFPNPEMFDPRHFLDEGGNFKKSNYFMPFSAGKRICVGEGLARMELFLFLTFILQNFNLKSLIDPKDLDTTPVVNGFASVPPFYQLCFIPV
# CYP2C9 inhib: human CYP2C9 inhibition. P11712. CYP2C9 Supersomes, luciferin-H conversion, luminescence. inhibition, % at 5 µM. 96,000 compounds, 20% hits. AID 777;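 active = blocking of liver enzyme CYP2C9 beyond about 50% at 5 µM, limit read from the data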
# PLAP activator: activators of human placental alkaline phosphatase. activation fold at 20 µM. AID 696. P05187. purified PLAP enzyme, luminescent substrate read-out; stronger effect = higher value. 96,000 compounds, 1.2% hits; in the data active = activation fold above about 2
# CYP2C19 inhib: human CYP2C19 inhibition; CYP2C19 Supersomes, luciferin-H EGE luminescence, 30 min; 96,000 compounds, 21% hits; P33261; inhibition, % at 5 µM;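 active = CYP2C19 inhibition above a set limit at 5 µM in the primary screen, cut at about 50% in these data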;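 also: plate controls were negative control wells for no effect and 2.5 mM tranylcypromine positive control for full effect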
# * = called active by the depositor. A selection: hits, their analogues and other compounds. The true share with any hit is near 31%.
SMILES,CYP2C9 activ,CYP2C19 activ,CYP2C9 inhib,PLAP activator,CYP2C19 inhib
CCOC(=O)Cc1csc(NC(=O)c2cccs2)n1,0.2,0.1,76.9*,1.1,88.3*
COc1ccc(OCCNc2cc(N3CCOCC3)ccc2[N+](=O)[O-])cc1,0.4,0.6,62.9*,0.9,44.7
COc1ccc(C2(CNC(=O)c3ccc(Br)o3)CCOCC2)cc1,0.7,0.7,31.3,1,26.5
CCN(CC(=O)Nc1cccc(OC)c1)C(=O)C1CCN(C(=O)Nc2ccccc2)CC1,1,0.9,3.2,1.2,7.8
Cn1c(=O)cc(OCCCC(=O)N2CCN(c3ccccc3)CC2)c2ccccc21,0.4,0.2,61.2*,1.4,80.2*
Cn1c(C(F)(F)F)nc2c(=O)oc3ccccc3c21,1,1,-3.1,1.1,1.5
CC(=O)c1cc(-c2ccccc2)n(CC(=O)N2CCC(N3CCCCC3)CC2)c1C,0.9,0.9,10.8,1.5,10.0
COC(=O)c1c(NC(=O)CSc2nnnn2-c2ccccc2)sc2c1CCC(C)C2 (stereo unspecified),0.3,0.6,70.6*,1.1,41.3
Cc1ccc(-n2c(CNc3ccc(F)cc3)nnc2SCC(=O)NCc2ccco2)cc1,0.4,0.7,61.0*,1.6,34.8
CCCCC(c1nnnn1CCOC)N1CCN(c2cccc(OC)c2)CC1 (stereo unspecified),0.5,0.3,53.6*,1.5,69.7*
CCCc1cc(C(=O)Nc2cccc(C(C)=O)c2)no1,1,0.8,2.4,0.9,21.9
Cc1cc(Cl)ccc1OCC(=O)N1CC(C)CC(C)C1 (stereo unspecified),0.5,0,47.6,1.4,97.8*
COc1ccc(S(=O)(=O)N2CCOCC2)c(Cl)c1Cl,4*,0.3,-304.2,1.2,70.2*
CCOC(=O)c1c(NC(=O)c2cccs2)sc(C(=O)N(C)C)c1C,0.2,0.4,77.0*,0.8,57.6*
CCOCCCNC(=O)c1ccc2c(c1)N(Cc1ccccc1)C(=O)CS2=O (stereo unspecified),0.6,0.7,41.5,1.4,34.5
CCn1ccc(C(=O)Oc2ccc(C(C)C)cc2)n1,1.2,0.9,-23.5,1.3,8.5
COc1ccc2cc(CN(Cc3cccnc3)S(=O)(=O)c3ccccc3)c(=O)[nH]c2c1,0.5,0.6,49.0,1.6,43.1
C=CCOn1c(=O)c(-c2ccc(OC)c(OC)c2)[n+]([O-])c2ccccc21,1,1.1,1.0,1,-6.1
CCOc1ccc(-c2[nH]ncc2Oc2ccccc2OCC)c(O)c1,0.1,0.1,88.2*,2.5*,90.4*
CCC1(CC)C(=O)C(C)(C)C(=O)OC1c1cccs1 (stereo unspecified),0.6,0,43.9,1,96.2*
Cc1ccc(SCC(=O)NCCC2=CCCCC2)cc1,0.5,0.4,50.6*,0.9,60.0*
C(=N\N1CCN(C2c3ccccc3-c3ccccc32)CC1)/c1ccccn1,0.7,0.9,27.0,1.3,6.7
Cc1c(S(=O)(=O)Nc2cccc(Cl)c2)c(=O)n(C)c(=O)n1C,0.8,0.5,15.0,1.1,50.9*
Cc1ccc(SCC2CNc3nc4ccccc4c(=O)n32)c(C)c1 (stereo unspecified),1,0.9,3.9,1.5,14.2
N#Cc1cnn(-c2ncnc3sc4c(c23)CCCC4)c1N,0.1,0.6,89.2*,1.2,39.2
SMILES,CYP2C9 activ,CYP2C19 activ,CYP2C9 inhib,PLAP activator,CYP2C19 inhib
CCOc1ccc2nc(NC(=O)c3cnc(C)cn3)sc2c1,0.6,0.7,40.2,2.6*,35.0
Cc1ccc(C)c(Cn2nnc3c(=O)[nH]c(C(=O)NCc4ccco4)nc32)c1,0.8,1.2,20.3,1.5,-15.3
O=C(O)c1ccc(CN(c2ccccn2)S(=O)(=O)c2ccccc2)cc1,1,1,-4.7,0.9,0.4
CCOC(=O)NC1(C(F)(F)F)NC(=O)N(C2CCCCC2)C1=O (stereo unspecified),0.8,0.8,15.8,1.2,16.4
CCC(C)[C@H](NC(=O)NCc1ccccc1)C(=O)O (stereo partly specified),1,1,-2.5,1.1,-1.7
COc1ccc(OC)c(Nc2nc(-c3sc(NC(=O)c4ccccc4)nc3C)cs2)c1,0.9,1.1,13.8,1.2,-5.8
Cc1ccc(SC(C)C(=O)Nc2ccncc2)cc1 (stereo unspecified),0,0,96.6*,0.9,99.6*
O=C(NCc1ccc2c(c1)OCO2)C1CCCN1C(=O)Nc1cccc(Cl)c1 (stereo unspecified),0.6,0.7,41.4,1.2,34.6
COc1ccc(C2CC(=O)c3c(C)nc(N4CCN(c5ccccc5)CC4)nc3C2)cc1 (stereo unspecified),0.6,0.8,42.0,1.5,21.4
Cc1cc(NC(=O)COC(=O)C2CCCN2C(=O)c2cccs2)no1 (stereo unspecified),1,1.1,1.2,1.3,-11.8
CCOC(=O)CSc1nc2ccccc2n1CC(=O)N1CCN(c2ccccc2)CC1,0.8,1,20.8,1.2,2.9
CC(=O)C1=C(O)C(=O)N(c2nccs2)C1c1ccc(Br)cc1 (stereo unspecified),0.4,0.9,56.8*,1,14.7
O=C(NC1CCCCC1)C(c1ccco1)N(Cc1cccnc1)C(=O)C1COc2ccccc2O1 (stereo unspecified),0.2,0.2,75.5*,1.4,84.2*
COc1cccc(-c2nnc(SCc3ccc(C#N)cc3)n2Cc2ccco2)c1,0.1,0.1,94.8*,1.4,90.8*
COc1ccc(C(C(=O)Nc2ccc(F)cc2)N(C(=O)Cn2nnc3ccccc32)C2CC2)cc1 (stereo unspecified),0.7,0.8,29.3,1,23.3
COc1ccccc1CNc1ncnc2c1nnn2Cc1ccccc1,0.6,0.5,42.4,0.9,54.7*
Cc1cccc(C)c1NC(=O)C(c1ccc(Cl)cc1Cl)N1CCCCC1 (stereo unspecified),0.7,0.9,26.7,1.2,12.8
O=C(C1CCN(S(=O)(=O)c2cccc3cccnc23)CC1)N1CCCC1,2.6*,0.6,-163.0,1.3,35.8
C(=N\n1cnnc1)/c1ccc2ncccc2c1,0.8,0.4,20.7,0.9,56.7*
CC1=C(C(=O)OC(C)C)C(c2ccncc2)n2ncnc2N1 (stereo unspecified),0.5,0.8,46.3,1.3,21.0
COc1ccccc1NS(=O)(=O)c1ccc2oc(SC3CCOC3=O)nc2c1 (stereo unspecified),0.6,0.5,40.4,1.4,52.6*
CC(=O)N1CCN(C(=O)Cn2c(=O)oc3ccccc32)CC1,0.9,0.9,8.9,1,7.6
COc1ccc(S(=O)(=O)Oc2ccc3c(c2)O/C(=C\c2cccnc2)C3=O)cc1,0.1,0.3,91.9*,1.2,74.8*
CC1=CC(C)(C)Nc2ccc(OC(=O)C(C)N3C(=O)c4ccccc4C3=O)cc21 (stereo unspecified),0.1,0.6,87.4*,1.3,35.6
CC1CCN(S(=O)(=O)c2ccc3ccccc3c2)CC1,2.7*,0.2,-166.6,0.5,83.3*
CCC(C)(C)n1nnnc1C(C(C)C)N(Cc1ccco1)Cc1cc2cc3c(cc2[nH]c1=O)OCO3 (stereo unspecified),1,0.7,-1.4,1,32.9

# High-throughput results deposited in PubChem by Sanford-Burnham Center for Chemical Genomics.
